According to the supplement of paper PMC11732987, “Enantioselective OTUD7B fragment discovery through chemoproteomics screening and high-throughput optimisation” (Communications Chemistry, 2025):

Experiments:
Assay in all cases: log2 ratio of Biotin-Ahx-Ub-VS probe labelling (fragment/DMSO); higher = less target engagement (more negative = stronger competition), active = hit call of the paper (q ≤ 0.05, log2 ratio ≤ -1)
Conditions in all cases: compound concentration: 200 uM; treatment time: 3 h
[1] = target: T1, ALG13 (UniProt Q9NP73)
T1 sequence (whole entry): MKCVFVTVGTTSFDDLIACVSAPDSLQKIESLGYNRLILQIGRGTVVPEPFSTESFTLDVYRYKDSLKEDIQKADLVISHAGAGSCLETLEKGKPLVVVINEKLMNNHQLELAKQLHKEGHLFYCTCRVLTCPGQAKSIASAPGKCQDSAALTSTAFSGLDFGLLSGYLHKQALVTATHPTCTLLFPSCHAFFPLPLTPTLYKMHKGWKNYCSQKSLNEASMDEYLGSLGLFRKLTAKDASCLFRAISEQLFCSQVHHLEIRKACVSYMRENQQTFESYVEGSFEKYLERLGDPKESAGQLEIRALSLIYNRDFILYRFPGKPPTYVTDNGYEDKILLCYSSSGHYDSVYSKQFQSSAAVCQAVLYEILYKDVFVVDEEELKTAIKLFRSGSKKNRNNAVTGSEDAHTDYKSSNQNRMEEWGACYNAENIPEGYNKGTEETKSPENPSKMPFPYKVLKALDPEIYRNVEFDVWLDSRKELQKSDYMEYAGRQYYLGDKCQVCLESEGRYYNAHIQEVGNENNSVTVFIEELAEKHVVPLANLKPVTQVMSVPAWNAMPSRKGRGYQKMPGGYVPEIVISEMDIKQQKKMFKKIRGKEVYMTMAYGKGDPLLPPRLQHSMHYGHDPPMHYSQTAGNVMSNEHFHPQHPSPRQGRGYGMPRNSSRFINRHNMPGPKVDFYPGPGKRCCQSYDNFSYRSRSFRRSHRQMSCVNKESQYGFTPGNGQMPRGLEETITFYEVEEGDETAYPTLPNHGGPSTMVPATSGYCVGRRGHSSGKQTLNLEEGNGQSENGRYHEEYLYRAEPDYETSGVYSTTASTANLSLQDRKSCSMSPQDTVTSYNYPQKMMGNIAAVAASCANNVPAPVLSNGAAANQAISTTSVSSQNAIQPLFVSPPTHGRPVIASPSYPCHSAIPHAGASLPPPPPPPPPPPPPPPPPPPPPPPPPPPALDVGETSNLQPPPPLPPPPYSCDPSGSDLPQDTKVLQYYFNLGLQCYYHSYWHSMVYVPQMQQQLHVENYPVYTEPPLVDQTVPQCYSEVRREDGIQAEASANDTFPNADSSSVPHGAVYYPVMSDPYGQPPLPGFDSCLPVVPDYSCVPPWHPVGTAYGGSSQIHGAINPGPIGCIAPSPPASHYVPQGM
In short: (§1)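 HEK293T lysate (495 µg per sample, in Tris/CHAPS/IGEPAL buffer with protease inhibitors) was exposed in triplicate for 3 h to fragment at 200 µM or to vehicle, then to Biotin-Ahx-Ub-VS at 0.5 µM final for 1 h. Labelled DUBs were enriched on NeutrAvidin, digested with LysC and trypsin, and analysed by diaPASEF LC-MS/MS. Spectronaut label-free quantities were normalised to the global median, and values are average log2 ratios of fragment over vehicle from an unpaired t-test. Only proteins with ≥2 unique peptides were used.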

[2] = target: ATXN3 (UniProt P54252)
Sequence of ATXN3 (P54252 whole entry): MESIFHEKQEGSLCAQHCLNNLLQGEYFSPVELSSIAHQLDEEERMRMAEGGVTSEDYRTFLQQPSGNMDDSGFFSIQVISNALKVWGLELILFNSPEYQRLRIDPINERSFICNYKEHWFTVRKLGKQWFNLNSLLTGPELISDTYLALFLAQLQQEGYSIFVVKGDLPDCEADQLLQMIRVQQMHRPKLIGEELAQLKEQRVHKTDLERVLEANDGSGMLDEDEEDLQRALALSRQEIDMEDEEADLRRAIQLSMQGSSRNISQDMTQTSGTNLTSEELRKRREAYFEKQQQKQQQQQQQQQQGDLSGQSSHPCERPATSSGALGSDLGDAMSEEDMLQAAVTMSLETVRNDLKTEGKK
In short: as §1

[3] = target: T2, BAP1 (UniProt Q92560)
T2 sequence (whole entry): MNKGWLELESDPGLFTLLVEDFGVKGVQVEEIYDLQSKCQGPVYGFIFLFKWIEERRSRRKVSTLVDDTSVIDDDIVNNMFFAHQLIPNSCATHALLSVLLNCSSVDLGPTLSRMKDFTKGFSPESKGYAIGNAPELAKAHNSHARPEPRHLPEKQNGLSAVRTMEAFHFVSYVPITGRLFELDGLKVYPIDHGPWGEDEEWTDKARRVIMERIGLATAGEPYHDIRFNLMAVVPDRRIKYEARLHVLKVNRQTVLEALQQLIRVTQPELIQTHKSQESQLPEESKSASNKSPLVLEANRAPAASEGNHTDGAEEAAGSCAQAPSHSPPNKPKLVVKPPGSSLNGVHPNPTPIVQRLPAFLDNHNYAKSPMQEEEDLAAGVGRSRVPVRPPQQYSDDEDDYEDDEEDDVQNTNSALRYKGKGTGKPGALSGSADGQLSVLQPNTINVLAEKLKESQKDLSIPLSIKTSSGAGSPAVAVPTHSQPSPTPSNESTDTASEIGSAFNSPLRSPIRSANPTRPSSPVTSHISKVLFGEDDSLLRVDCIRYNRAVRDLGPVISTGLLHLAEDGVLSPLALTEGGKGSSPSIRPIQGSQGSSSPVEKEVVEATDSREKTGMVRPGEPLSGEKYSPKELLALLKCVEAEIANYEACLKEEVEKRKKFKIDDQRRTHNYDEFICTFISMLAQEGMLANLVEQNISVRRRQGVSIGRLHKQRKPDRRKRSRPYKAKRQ
In short: as §1

[4] = target: EIF3F (UniProt O00303)
Sequence of EIF3F (O00303 whole entry): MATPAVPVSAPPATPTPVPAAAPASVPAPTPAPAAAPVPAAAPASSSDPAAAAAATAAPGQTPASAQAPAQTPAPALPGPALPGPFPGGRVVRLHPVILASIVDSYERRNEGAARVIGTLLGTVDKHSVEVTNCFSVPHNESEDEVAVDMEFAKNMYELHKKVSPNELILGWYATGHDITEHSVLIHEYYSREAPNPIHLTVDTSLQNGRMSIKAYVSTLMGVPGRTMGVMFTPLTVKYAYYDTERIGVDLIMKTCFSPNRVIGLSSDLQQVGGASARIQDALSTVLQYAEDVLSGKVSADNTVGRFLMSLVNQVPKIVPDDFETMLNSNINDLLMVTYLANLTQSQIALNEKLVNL
In short: as §1

[5] = target: EIF3H (UniProt O15372)
Sequence of EIF3H (O15372 whole entry): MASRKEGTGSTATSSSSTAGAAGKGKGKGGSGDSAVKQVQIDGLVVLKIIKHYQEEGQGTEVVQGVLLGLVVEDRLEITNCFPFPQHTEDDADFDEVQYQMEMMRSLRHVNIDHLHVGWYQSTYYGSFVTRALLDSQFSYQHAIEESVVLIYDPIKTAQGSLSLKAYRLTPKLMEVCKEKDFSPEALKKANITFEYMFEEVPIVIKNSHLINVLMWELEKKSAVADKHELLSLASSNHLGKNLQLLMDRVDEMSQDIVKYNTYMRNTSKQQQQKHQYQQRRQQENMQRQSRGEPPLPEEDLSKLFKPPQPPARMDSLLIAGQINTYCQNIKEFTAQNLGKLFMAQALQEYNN
In short: as §1

[6] = target: T3, FAM105A (UniProt Q9NUU6)
T3 sequence (whole entry): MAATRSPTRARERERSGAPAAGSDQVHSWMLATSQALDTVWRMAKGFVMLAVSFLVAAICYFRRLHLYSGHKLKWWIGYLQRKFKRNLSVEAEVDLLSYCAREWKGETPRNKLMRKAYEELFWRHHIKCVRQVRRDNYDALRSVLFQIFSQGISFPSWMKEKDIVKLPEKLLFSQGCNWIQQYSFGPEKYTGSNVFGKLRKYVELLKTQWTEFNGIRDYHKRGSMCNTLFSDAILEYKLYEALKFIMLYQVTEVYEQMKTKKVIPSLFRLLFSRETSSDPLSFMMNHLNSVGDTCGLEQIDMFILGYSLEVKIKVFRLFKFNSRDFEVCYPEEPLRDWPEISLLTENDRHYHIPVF
In short: as §1

[7] = target: OTUB1 (UniProt Q96FW1)
Sequence of OTUB1 (Q96FW1 whole entry): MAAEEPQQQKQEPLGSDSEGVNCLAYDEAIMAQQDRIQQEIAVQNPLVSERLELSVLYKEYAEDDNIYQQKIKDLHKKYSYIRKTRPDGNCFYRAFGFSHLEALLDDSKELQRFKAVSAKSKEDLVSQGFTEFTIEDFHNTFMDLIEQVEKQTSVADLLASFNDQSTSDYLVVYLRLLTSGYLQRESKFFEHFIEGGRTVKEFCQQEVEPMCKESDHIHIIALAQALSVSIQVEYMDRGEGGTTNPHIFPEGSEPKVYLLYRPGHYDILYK
In short: as §1

[8] = target: T4, OTUD4 (UniProt Q01804)
T4 sequence (whole entry): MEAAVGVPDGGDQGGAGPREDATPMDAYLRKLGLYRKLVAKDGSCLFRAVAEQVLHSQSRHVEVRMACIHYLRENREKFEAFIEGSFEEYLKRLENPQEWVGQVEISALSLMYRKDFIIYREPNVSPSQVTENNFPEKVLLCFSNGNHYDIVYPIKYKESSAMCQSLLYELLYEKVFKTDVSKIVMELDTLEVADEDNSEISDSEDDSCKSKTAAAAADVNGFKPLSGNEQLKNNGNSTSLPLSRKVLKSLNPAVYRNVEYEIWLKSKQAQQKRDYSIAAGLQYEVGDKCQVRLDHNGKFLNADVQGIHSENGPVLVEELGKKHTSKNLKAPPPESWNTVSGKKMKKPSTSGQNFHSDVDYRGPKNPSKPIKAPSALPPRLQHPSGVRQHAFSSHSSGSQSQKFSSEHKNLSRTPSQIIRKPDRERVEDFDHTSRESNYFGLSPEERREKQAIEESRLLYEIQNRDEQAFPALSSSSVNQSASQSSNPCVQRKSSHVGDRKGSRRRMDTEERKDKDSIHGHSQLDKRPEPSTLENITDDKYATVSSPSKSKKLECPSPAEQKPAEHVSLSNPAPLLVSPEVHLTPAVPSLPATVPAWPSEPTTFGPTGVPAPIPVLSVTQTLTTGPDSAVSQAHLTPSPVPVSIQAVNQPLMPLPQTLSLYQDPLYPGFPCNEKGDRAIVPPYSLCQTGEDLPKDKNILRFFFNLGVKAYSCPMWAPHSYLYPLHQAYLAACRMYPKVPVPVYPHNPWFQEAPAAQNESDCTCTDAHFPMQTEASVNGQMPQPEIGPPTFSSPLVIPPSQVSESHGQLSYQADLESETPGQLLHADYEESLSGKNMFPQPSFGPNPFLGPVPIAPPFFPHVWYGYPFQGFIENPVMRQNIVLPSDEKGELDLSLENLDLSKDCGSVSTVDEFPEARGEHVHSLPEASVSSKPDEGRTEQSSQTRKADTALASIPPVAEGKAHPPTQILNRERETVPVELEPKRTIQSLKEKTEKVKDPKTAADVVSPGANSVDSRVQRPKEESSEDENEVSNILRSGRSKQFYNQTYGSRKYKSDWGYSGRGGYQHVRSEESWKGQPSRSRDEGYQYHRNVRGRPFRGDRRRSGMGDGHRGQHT
In short: as §1

[9] = target: T5, OTUD5 (UniProt Q96G74)
T5 sequence (whole entry): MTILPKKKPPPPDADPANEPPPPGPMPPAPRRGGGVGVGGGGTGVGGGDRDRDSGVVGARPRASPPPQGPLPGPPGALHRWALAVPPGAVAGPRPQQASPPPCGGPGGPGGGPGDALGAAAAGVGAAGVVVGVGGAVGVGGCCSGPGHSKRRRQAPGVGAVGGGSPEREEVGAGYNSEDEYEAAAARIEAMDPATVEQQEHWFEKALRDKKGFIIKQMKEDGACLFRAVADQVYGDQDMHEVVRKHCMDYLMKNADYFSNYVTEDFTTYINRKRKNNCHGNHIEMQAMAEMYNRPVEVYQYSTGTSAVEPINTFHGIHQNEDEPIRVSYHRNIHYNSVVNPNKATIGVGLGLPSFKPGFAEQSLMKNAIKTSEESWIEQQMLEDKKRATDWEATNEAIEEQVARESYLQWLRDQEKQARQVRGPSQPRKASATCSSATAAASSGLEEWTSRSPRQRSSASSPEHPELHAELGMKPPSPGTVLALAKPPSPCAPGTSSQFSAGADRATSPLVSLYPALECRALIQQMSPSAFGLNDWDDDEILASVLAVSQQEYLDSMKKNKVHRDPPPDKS
In short: as §1

Measured: log2 ratio of Biotin-Ahx-Ub-VS probe labelling

COc1ccc(CN(C)C(=O)CCl)cc1
active: [3] -1.65
inactive: [1] -0.466 | [2] -0.667 | [4] -0.171 | [5] 0.0709 | [6] 0.32 | [7] -0.0239 | [8] -0.413 | [9] -0.536
